For twelve molecules, growth results are on record in PubChem BioAssay (NCI).

Molecules are shown by their SMILES. About 83,000 compounds went through this panel and 20% of them were active in at least one assay; those are over-represented in the sample as a whole.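 In brief: 96-well plates, 48 h treatment, single concentration, percent growth endpoint.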 Values without a mark were called inactive. The source made the active and inactive calls. Rule for the calls: active = growth percent below 10; inactive = the rest.

Some test systems named below: SK-MEL-2 melanoma; EKVX NSCLC; SN12C renal; UO-31 renal; TK-10 renal; ACHN renal; A498 renal; CCRF-CEM leukemia; MOLT-4 leukemia; SR leukemia.
Holding throughout (experiment): NCI-60 one-dose screen, 48 h (100 = growth as untreated, 0 = no growth, -100 = all killed)
Settings in all cases: 10 µM unless noted

Consider `COC(=O)c1nc(-c2ccccc2)oc1S(=O)(=O)n1nc(-c2ccccc2)cc1N`, for which the growth is 85.9% in the assay with SK-MEL-2 melanoma; 95.9% with EKVX NSCLC; 73.3% in the assay with SN12C renal; 65.6% in the assay with UO-31 renal; 114% in the assay with TK-10 renal; 19.2% with ACHN renal. The growth is 108% with A498 renal, 27.2% with CCRF-CEM leukemia, 17.6% with MOLT-4 leukemia and 1.74% (active) with SR leukemia.

Take `COc1ccc2oc(=O)cc(-c3nc4ccc(N)cc4[nH]3)c2c1`: the growth was 89.5% in the assay with SK-MEL-2 melanoma; 82.2% in the assay on EKVX NSCLC; 92.4% with SN12C renal; 44.9% in the assay on UO-31 renal; 96.5% in the assay with TK-10 renal; 79.9% in the assay with ACHN renal. The growth in the assay on A498 renal was 61.5%; with CCRF-CEM leukemia it was 108%; in the assay with MOLT-4 leukemia it was 73.4%; with SR leukemia, 76.1%.

In the case of `CN1C(=O)c2cc(Cl)nc3c(NC(=O)c4cccc(Cl)c4)c(Cl)c(NC(=O)c4cccc(Cl)c4)c1c23`, the growth was -39% (active) in the assay with SK-MEL-2 melanoma; 27.4% in the assay with EKVX NSCLC; -43.2% (active) in the assay with SN12C renal; -61.8% (active) in the assay on UO-31 renal; 39.9% with TK-10 renal; -61.7% (active) in the assay on ACHN renal. The growth in the assay with A498 renal is 96.6%; in the assay on CCRF-CEM leukemia, 7.27% (active); in the assay on MOLT-4 leukemia it was -19.9% (active); in the assay with SR leukemia, -44.7% (active).

For `C=C1C(=O)O[C@H]2[C@H]1CC/C(COC(=O)Nc1nc3ccccc3[nH]1)=C\CC[C@@]1(C)O[C@@H]21`, the growth with SK-MEL-2 melanoma was 68.1%; in the assay on EKVX NSCLC, 58.7%; with SN12C renal it was 67.4%; in the assay with UO-31 renal it was 43.1%; with TK-10 renal, 46.3%; with ACHN renal it was 32.5%. Besides, the growth was 102% in the assay with A498 renal, 6.53% (active) in the assay on CCRF-CEM leukemia, 45.9% with MOLT-4 leukemia and 16.2% in the assay with SR leukemia.

Consider `CO[C@@]12C=C[C@@]34CCC(=O)N3c3ccccc3[C@@H](O1)C4C2`, for which the growth in the assay with SK-MEL-2 melanoma is 101%; in the assay on EKVX NSCLC, 98.8%; with SN12C renal, 95.5%; in the assay on UO-31 renal it was 81.4%; with TK-10 renal it was 95.1%; with ACHN renal it was 98.6%. Also, the growth with A498 renal is 109%; in the assay with CCRF-CEM leukemia, 90.1%; in the assay on MOLT-4 leukemia, 95.9%; in the assay on SR leukemia it was 96.9%.

As to `N#CC(C#N)=C1NC(c2ccccc2)=C(c2ccccc2)C(c2ccccc2Cl)=C1C#N`, the growth in the assay with SK-MEL-2 melanoma is 94.8%; in the assay with EKVX NSCLC, 97.6%; in the assay with SN12C renal, 111%; in the assay with UO-31 renal, 96.8%; in the assay with TK-10 renal, 80.7%; in the assay with ACHN renal, 110%. In addition, the growth in the assay with A498 renal was 113%; in the assay with CCRF-CEM leukemia it was 96.2%; with MOLT-4 leukemia it was 81.5%; with SR leukemia it was 109%.

`CNc1cccc2c1C(=O)c1cccc(N)c1C2=O`: the growth with SK-MEL-2 melanoma is 63.7%; in the assay on EKVX NSCLC, 37.9%; in the assay with SN12C renal it was 91%; in the assay on UO-31 renal, 62.1%; with TK-10 renal, 25.8%; in the assay on ACHN renal it was 72.2%. The growth was 65% with A498 renal, 20.5% in the assay on CCRF-CEM leukemia, 29.4% in the assay with MOLT-4 leukemia and 9.01% (active) with SR leukemia.

`CS(=O)(=O)O[C@@H]1C(=O)N(c2cc3c4ccccc4ccc3c3ccccc23)[C@H]1c1ccc(F)cn1`: the growth in the assay with SK-MEL-2 melanoma is 14.4%; with EKVX NSCLC, 47.1%; with SN12C renal, 40.6%; in the assay with UO-31 renal it was 46.9%; with TK-10 renal, 81.7%; in the assay on ACHN renal, 52%. Also, the growth is 14.6% in the assay with A498 renal, 10.4% with CCRF-CEM leukemia, 24.3% with MOLT-4 leukemia and 11.4% in the assay with SR leukemia.

As for `COc1cc(-c2csc(NC(=O)Nc3ccc(C(F)(F)F)cc3)n2)cc(OC)c1OC`, the growth in the assay on SK-MEL-2 melanoma was -23.8% (active); with EKVX NSCLC, 5.7% (active); in the assay with SN12C renal, 3.08% (active); with UO-31 renal, -2.16% (active); with TK-10 renal, 4.58% (active); in the assay with ACHN renal, 3.21% (active). Also, the growth was -24.1% (active) with A498 renal, 5.13% (active) in the assay with CCRF-CEM leukemia, -9.27% (active) in the assay with MOLT-4 leukemia and -3.44% (active) with SR leukemia.

As for `O=S(=O)(O)c1ccc(N=NSc2ccc3ccccc3c2)cc1`, the growth in the assay with SK-MEL-2 melanoma is 92.4%; in the assay with EKVX NSCLC it was 99.4%; in the assay on SN12C renal, 107%; with UO-31 renal, 71%; in the assay on TK-10 renal, 103%; with ACHN renal, 95.3%. For the same molecule, the growth with A498 renal is 107%; in the assay with CCRF-CEM leukemia, 89.8%; in the assay with MOLT-4 leukemia, 94.2%; in the assay with SR leukemia, 104%.

`CCCn1c2cc(OCc3cn(-c4ccc(Cl)cc4)nn3)ccc2c2ccnc(C)c21`: the growth in the assay on SK-MEL-2 melanoma was 87%; with EKVX NSCLC it was 80.1%; with SN12C renal, 34.2%; in the assay with UO-31 renal it was 46.4%; in the assay with TK-10 renal it was 113%; in the assay with ACHN renal, 34.3%. Moreover, the growth in the assay on A498 renal was 76.2%; in the assay on CCRF-CEM leukemia it was 56.8%; in the assay with MOLT-4 leukemia it was 57.1%; in the assay with SR leukemia, -32.4% (active).

In the case of `C=C1C(=O)O[C@H]2[C@H]1CC/C(COC(=O)CCCCCCC(=O)OC/C1=C/CC[C@@]3(C)O[C@H]3[C@H]3OC(=O)C(=C)[C@@H]3CC1)=C\CC[C@@]1(C)O[C@@H]21`, the growth is 84.6% in the assay with SK-MEL-2 melanoma; 24.6% with EKVX NSCLC; 6.29% (active) in the assay with SN12C renal; -21.8% (active) in the assay with UO-31 renal; -5.79% (active) in the assay on TK-10 renal; -38.6% (active) with ACHN renal. Further, the growth was 96.3% in the assay on A498 renal, 4.54% (active) in the assay with CCRF-CEM leukemia, 2.4% (active) in the assay with MOLT-4 leukemia and -2.74% (active) in the assay on SR leukemia.
